# Assay results as given in PubChem BioAssay (NCATS).
# Several values for one entry are separate records, joined by “and”; a condition that tells them apart may be missing. Identical values can stand only once. Records with an inconclusive call do not appear. Where a call stands in place of a potency, no number is given. Activity calls are given as the source filed them. Calls come from the whole dose curve; as a rule, active = well fitted cell-killing curve with a large enough effect; inconclusive = small, poorly fitted or top-dose-only effect; inactive = flat fitted curve, though single readings scatter.
# Test: Cell Viability - LYMP2-020 (AID 986); note: nearly all actives have a fitted effect of over 55% in size
# Details: series mostly up to 92.2 µM
# Excerpt: NIH Chemical Genomics Center [NCGC]
# NIH Molecular Libraries Screening Centers Network [MLSCN]
# National Institutes of Environmental Health Sciences [NIEHS]
# National Toxicology Program [NTP]
# We have developed a 1536-well cell-based assay for quantitative high throughput screening (qHTS) against a number of cell lines to determine in vitro cytotoxicity of small molecules. This particular assay uses a human lymphoblastoid cell line (LYMP2-020) purchased from Coriell Institute for Medical Research.
# NCGC Assay Protocol Summary:
# The CellTiter-Glo luminescent cell viability assay (Promega) is a homogeneous method to measure the number of viable cells in culture. The end point readout of this assay is based on quantitation of intracellular ATP, an indicator of metabolic activity, using the luciferase reaction. Luciferase catalyzes the oxidation of beetle Luciferin to oxyluciferin and light in the presence of ATP. The luminescent signal is proportional to amount of ATP present.
# Using the CellTiter-Glo luminescent cell viability assay, the amount of cellular ATP was measured in the lymphoblastoid cell line with complete culture medium following compound treatment for 24 hours. The assay was performed in opaque white Kalypsys 1536-well plates. In the screen, tetraoctylammonium bromide was used as positive control. Library compounds were measured for their ability to cause acute toxicity in the cell line, as reflected by a decrease in intracellular ATP levels, in a concentration-dependent manner. […] AC50 values were determined from concentration-response data modeled with the standard Hill equation.
# qHTS protocol for CellTiter Glo lymphoblastoid cellular assay
# [Step] [Parameter] [Value] [Description]
# 1. Reagent; 5 uL; 2500 lymphoblastoid cells/well
# 2. Time; 5 hr; 37 C incubation
# 4. Controls; 23 nL; Tetraoctylammonium bromide 6.4pM to 92 uM
# 5. Time; 24 hr; 37 C incubation
# 6. Reagent; 5 uL; CellTiter Glo reagent
# 7. Time; 30 min; Room Temperature
# 8. Detection; Luminescence; Viewlux plate reader
# Keywords: cell viability, cytotoxicity, lymphoblastoid cell line, luminescence, NTPHTS, NTPHTS_NCGC, NIEHS, DSSTox, MLSMR, MLSCN, NIH Roadmap, qHTS, NCGC
# Potency is the fitted concentration of half-maximal effect.
row,Structure (SMILES),Potency
1,CCC(C)c1ccccc1O (stereo not given),inactive
2,O[C@@H]([C@H](O)[C@@H](O)CBr)[C@@H](O)CBr,inactive
3,C=CC(=O)OCCOCCOCCOCCOC(=O)C=C,12.6 µM (active) and 15.8 µM (active)
4,COc1c2ccoc2cc2oc(=O)ccc12,inactive
5,COC(=O)CCCCC(=O)OC,inactive
6,O=C(O)CC(C(=O)O)C(CC(=O)O)C(=O)O (stereo not given),inactive
7,CCC(O)OC(O)CC (stereo not given),inactive
8,O=C(O)c1ccccc1,inactive
9,CN(C)CCCCCCN(C)C,inactive
10,CC1=CC(C)(C)Nc2ccccc21,inactive
11,c1ccccc1,inactive
12,CCCCC(CC)CN (stereo not given),inactive
13,Nc1ccc(Cl)cc1Cl,inactive
14,CCCCCCCCCCCCCCC1CO1 (stereo not given),inactive
15,COC(=O)c1ccc(C)cc1,inactive
16,c1ccc2scnc2c1,inactive
17,O=C(O)c1ccc(O)cc1O,inactive
18,CC1=C2[C@H](/C=C(\C)C(=O)O)CC[C@@H](C)[C@H]2CC1,inactive
19,Clc1cc(Cl)c(Cl)c(Cl)c1Cl,inactive
20,O=C1CCc2ccccc2O1,inactive

row,Structure (SMILES),Potency
1,Cc1ccc([N+](=O)[O-])c(C)c1,inactive
2,c1ccc2c(c1)c1cccc3ccc4cccc2c4c31,inactive
3,Clc1cc(Cl)c(Cl)cc1Cl,inactive
4,OCCNCCO,inactive
5,CCCCCCCCCCCCCC(=O)O,inactive
6,Cc1c(N=C=O)cccc1N=C=O,inactive
7,Cc1ccccc1C,inactive
8,Nc1ccc(S(=O)(=O)O)cc1,inactive
9,CC1(C)CC(N=C=O)CC(C)(CN=C=O)C1 (stereo not given),inactive
10,CCCN(CCC)C(=O)SCC,inactive
11,Cc1ccc([N+](=O)[O-])cc1N,inactive
12,CCCCCCCCO,inactive
13,C/C=C\c1ccc(OC)cc1,inactive
14,NC1=NC(S)C2N=CN=C2N1 (stereo not given),10 µM (active)
15,Cc1cccc([N+](=O)[O-])c1C,inactive
16,COCC(=O)O,inactive
17,S=C1NC=NC2N=CNC12 (stereo not given),inactive
18,O=C(/C=C/c1ccc(O)c(O)c1)O[C@@H](C(=O)O)[C@@H](OC(=O)/C=C/c1ccc(O)c(O)c1)C(=O)O,inactive
19,Cc1ccc(N)c([N+](=O)[O-])c1,inactive
20,CN(C)C=O,inactive
